These results are taken from PubChem BioAssay (NCATS).

Holding throughout (experiment): Cytotoxic Profiling of Annotated Libraries Using Quantitative High-Throughput Screening (AID 1296008); also: nearly all actives have a fitted effect of over 60% in size
Common to all, as to settings: Five cell lines viability, CellTiter-Glo ATP luminescence, 48-72 h; max response: stronger effect = lower value
For orientation: ATP-based viability assays read luminescence as a measure of living cells.

Assay [1] deals with HaCat. In short, it runs like this:
(§1)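 Cells exposed to compounds for 48 or 72 hr at 37 degrees Celsius. Viability read as ATP-coupled luminescence with CellTiter-Glo after 10 min at room temperature.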

Assay [2] concerns KB-3-1. In short, it runs like this:
as §1

Assay [3] relates to NIH3T3. In short, it runs like this: as §1

Molecules are shown by their SMILES. Inconclusive results are not listed. Unmarked numbers belong to inactive results. Activity calls are given as the source filed them. Calls follow the shape of the dose curve; as a rule, active = well fitted inhibition curve with a large enough effect; inconclusive = small, poorly fitted or top-dose-only effect; inactive = flat fitted curve, though single readings scatter.
% is scaled to controls: 0 for no effect and ±100 for the full control effect; potency is read from the fitted curve at half-maximal effect.

On to `O=C(O)Cc1ccc2oc(-c3ccc(NC(=O)/C=C/c4ccc(Br)cc4)c(F)c3)nc2c1`, for which the max response in assay [1] is 2.81%; in assay [2], 0.378%; in assay [3], 1.97%.

In the case of `COc1c/c(=C2\C=c3ccccc3=N2)[nH]/c1=C\c1[nH]c(C)cc1C`, the Potency is 4110 nM (active) in assay [1], 2310 nM (active) in assay [2] and 6510 nM (active) in assay [3].

Regarding `COC(=O)CCC(=O)OC[C@]1(C)CCC[C@@]2(C)C3CC[C@]4(C)C=CC3(CCC12)C4` (stereo partly specified), the max response in assay [1] is 1.33%; in assay [2], 2.37%; in assay [3], -0.0416%.

Take `Cc1ccc(-c2ccc3ncc4c(c3n2)n(C2CCN(C(=O)[C@H](C)O)CC2)c(=O)n4C)cn1`: the results for the Potency in assay [1], in assay [2] and in assay [3] were 1460 nM (active), 116 nM (active) and 231 nM (active), respectively.

As for `CN(C)C1CCN(C(=O)c2ccc(NC(=O)Nc3ccc(-c4nc(N5CCOCC5)nc(N5CCOCC5)n4)cc3)cc2)CC1`, the Potency is 116 nM (active) in assay [1], 58 nM (active) in assay [2] and 130 nM (active) in assay [3].

Take `COc1cc(/C=C/C(=O)O[C@H]2[C@H](O)[C@@H](CO)O[C@@]2(CO)O[C@H]2O[C@H](CO)[C@@H](O)[C@H](O)[C@H]2O)ccc1O`: the figures for the max response in assay [1], in assay [2] and in assay [3] were -4.81%, 1.78% and 1.81%, respectively.

`Cc1nc(C)c(-c2ccc(C3CCC(CC(=O)O)CC3)cc2)nc1C(N)=O` (stereo unspecified): the max response in assay [1] is -2.77%; in assay [2] it was -11.8%; in assay [3], 2.81%.

Take `C[C@H]1CC(=O)Nc2cccc(-c3cnn(C(C)(C)C)c3)c2N1`: the max response was 4.21% in assay [1], -8.91% in assay [2] and -7.27% in assay [3].

On to `COc1cccc(C(=O)N2CCN(C(=O)COc3cccc(C)c3)CC2)c1OC`, for which the max response in assay [1] was -1.12%; in assay [2], -10.9%; in assay [3] it was -5.08%.

Consider `C=C(C)C1CCC2(C(=O)O)CCC3(C(=O)O)C(CCC4C5(C)CCC(O)C(C)(C(=O)O)C5CCC43C)C12` (stereo unspecified), for which the max response in assay [1] is 3.2%; in assay [2], -7.04%; in assay [3], 1.18%.

For the molecule `CC(=O)NC1C(OC(C)(C)C2CCC3(C)C=C(C4CCC5C4(C)CC(O)C4OC(C(C)(C)O)CCC45C)CCC3O2)OC(CO)C(O)C1O` (stereo unspecified), the max response is 3.68% in assay [1], -23.5% in assay [2] and -10.4% in assay [3].

In the case of `C=C1C(=O)OC2CC3(C)C(CC12)C(C)=CC(O)C3OC(C)=O` (stereo unspecified), the figures for the max response in assay [1] and in assay [3] were 3.89% and -1.8%, respectively. For the same molecule, the result in assay [2] was inactive.

Consider `CC1=C(C(=O)O)/C(=C\CO[C@@H]2O[C@H](CO)[C@@H](O)[C@H](O)[C@H]2O)C(OC(=O)/C=C/c2ccc(O)cc2)C1` (stereo partly specified), for which the max response in assay [1] is -26%; in assay [2], 8.61%; in assay [3] it was -19.1%.

Consider `C=CC(=O)Nc1cc(Nc2ncc(Cl)c(-c3c[nH]c4ccccc34)n2)c(OC)cc1N(C)CCN(C)C`, for which the Potency is 580 nM (active) in assay [1], 4110 nM (active) in assay [2] and 5800 nM (active) in assay [3].

For the molecule `CC1=C(COC2OC(CO)C(O)C(O)C2O)C(C(CO)C(=O)O)CC1` (stereo unspecified), the max response in assay [1] was -4.43%; in assay [2], 9.18%; in assay [3], -0.514%.

For the molecule `C[C@@H]1COCCN1c1cc(C2(S(C)(=O)=O)CC2)nc(-c2cccc3[nH]ccc23)n1`, the Potency in assay [1] is 5800 nM (active); in assay [2], 2590 nM (active); in assay [3], 2060 nM (active).

In the case of `COc1c2c(c(C)c3c1C(=O)OC3)OC1(C)CC(O)C34OC(OC)(OC3(C)C)C(O)CC4(C)C1C2` (stereo unspecified), the results for the max response in assay [1] and in assay [3] were -21.2% and -1.37%, respectively. In assay [2], the molecule was classed as inactive.

As to `CCN(CC)Cc1ccc(C(=O)N(CCc2ccccc2OC)[C@@H]2CCNC2)cc1`, the max response in assay [1] is -4.71%. Further, the results for the Potency in assay [2] and in assay [3] were 3990 nM (active) and 2520 nM (active), respectively.

As for `COC(=O)C1(C)CCC2(C(=O)O)CCC3(C)C(=CCC4C5(C)CC(O)C(OC6OCC(O)C(O)C6O)C(C)(CO)C5CCC43C)C2C1` (stereo unspecified), the max response was -27.2% in assay [1], 9.85% in assay [2] and -9.3% in assay [3].

On to `CC1C(=O)OCC2=CCN3CCC(OC(=O)C(C)(O)C1(C)O)C23` (stereo unspecified), for which the max response is -22.6% in assay [1] and -32% in assay [3]. The outcome in assay [2] was inactive.

For the molecule `COC(C(=O)N1Cc2[nH]nc(NC(=O)c3ccc(N4CCN(C)CC4)cc3)c2C1)c1ccccc1` (stereo unspecified), the Potency in assay [1] was 5800 nM (active); in assay [2] it was 8200 nM (active); in assay [3], 4110 nM (active).

On to `C/C=C1\[C@H](O[C@@H]2O[C@H](CO)[C@@H](O)[C@H](O)[C@H]2O)OC=C(C(=O)OC)[C@H]1CC(=O)OC[C@H]1O[C@@H](OCCc2ccc(O)cc2)[C@H](O)[C@@H](O)[C@@H]1O`, for which the max response in assay [1] was -4.08%; in assay [2] it was 1.44%; in assay [3], -11.8%.

As to `O=C(O)COCCN1CCN([C@H](c2ccccc2)c2ccc(Cl)cc2)CC1`, the max response in assay [1] was -30.6%; in assay [2] it was 0.104%; in assay [3] it was 0.14%.

For the molecule `CC(C)O[C@@H]1O[C@H](CO)[C@@H](O)[C@H](O)[C@H]1O`, the max response in assay [1] is 4.48%; in assay [2], 2%; in assay [3], 4.22%.

Regarding `CC1=C2C[C@H]3O[C@@]3(C)CCC3O[C@@]3(C)C[C@@]2(O)OC1=O` (stereo partly specified), the max response in assay [1] was -4.97%; in assay [3] it was 2.41%. Moreover, the outcome in assay [2] was inactive.

For `CCC(C)C(=O)OC1CC(C)C=C2C=CC(C)C(CCC(O)CC(O)CC(=O)O)C21` (stereo unspecified), the results for the max response in assay [1], in assay [2] and in assay [3] were -2.56%, 5.43% and -8.16%, respectively.

For `C/C1=C\CC[C@H](C)CCO[C@@H]2O[C@H](CO[C@@H]3OC[C@](O)(COC1=O)[C@H]3O)[C@@H](O)[C@H](O)[C@H]2O`, the max response in assay [1] was -11.3%; in assay [3] it was -5.92%. In addition, the call in assay [2] was inactive.

With `CC(=O)N[C@@H](CCCCN)C(=O)N(C)[C@@H](CC(C)C)C(=O)N[C@H](C(=O)N(C)[C@@H](Cc1ccccc1)C(=O)N[C@H](Cc1ccccc1)C(N)=O)C(C)C`, the max response in assay [1] is -11.8%; in assay [3], -4.99%. Moreover, the molecule was called inactive in assay [2].

For `CC(=O)O[C@H]1CC(C)(C)CC2[C@@]13[C@H](O)C[C@]1(C)[C@@]2(CCC2[C@@]4(C)CC[C@H](O[C@@H]5OC[C@H](O[C@@H]6O[C@H](CO)[C@@H](O)[C@H](O)[C@H]6O[C@@H]6OC[C@@H](O)[C@H](O)[C@H]6O)[C@H](O)[C@H]5O[C@@H]5O[C@H](CO)[C@@H](O)[C@H](O)[C@H]5O)C(C)(C)C4CC[C@]21C)O[C@@H]3O` (stereo partly specified), the Potency was 3480 nM (active) in assay [1] and 2760 nM (active) in assay [3]. The max response in assay [2] was -24.8%.

Take `C[C@H]1O[C@@H](O[C@H]2CC[C@@]3(C)C(CC[C@]4(C)C3CC=C3C5CC(C)(C)CC[C@]5(C(=O)O)CC[C@]34C(=O)O)C2(C)C)[C@H](O)[C@@H](O)[C@@H]1O` (stereo partly specified): the max response in assay [1] is -21.6%; in assay [2] it was 4.81%; in assay [3] it was 3.7%.

For `CS(=O)(=O)N(CC(=O)NCC1CC1)c1cc(C(F)(F)F)ccc1Cl`, the max response in assay [1] was -2.56%; in assay [2], 5.98%; in assay [3], -6.39%.

Consider `C/C=C(/COC(=O)/C(C)=C/C)C(=O)OC(CC)c1ccc(OC)c(OC)c1` (stereo unspecified), for which the max response is 3.4% in assay [1], 9.77% in assay [2] and 1.56% in assay [3].

For the molecule `C=C1C[C@]23C[C@H]1[C@@H](O)C[C@H]2[C@@]12C=C[C@H](O)[C@@](C)(C(=O)O1)[C@H]2[C@@H]3C(=O)O`, the max response in assay [1] was -32.5%; in assay [2] it was -2.31%; in assay [3], 0.227%.

`CC(C)CCC1(O)C(=O)C(C)(C)C(O[C@@H]2O[C@H](CO)[C@@H](O)[C@H](O)[C@H]2O)C(C)(C)C1O` (stereo partly specified): the results for the max response in assay [1], in assay [2] and in assay [3] were -4.8%, 0.0434% and -0.747%, respectively.

As for `CC1(c2nc3c(C(N)=O)cccc3[nH]2)CCCN1` (stereo unspecified), the results for the max response in assay [1] and in assay [3] were -9.07% and -5.13%, respectively. The outcome in assay [2] was inactive.

Regarding `C/C1=C\CCC2=C[C@@H](OC2=O)c2c(C)coc2C1`, the values for the max response in assay [1], in assay [2] and in assay [3] were -3.91%, 2.55% and -21.8%, respectively.

For the molecule `CC(C)CC(=O)O[C@@H]1OC=C(CO[C@@H]2O[C@H](CO)[C@@H](O)[C@H](O)[C@H]2O)[C@H]2[C@@H]3O[C@H]3[C@@](O)(CO)[C@@H]12`, the max response in assay [1] was 1.46%; in assay [2], 6.77%; in assay [3] it was 2.35%.

With `O=C1CCC=CC1(O)C(=O)OCc1ccccc1O[C@@H]1O[C@H](CO)[C@@H](O)[C@H](O)[C@H]1O` (stereo partly specified), the max response in assay [1] is -22.3%; in assay [2] it was -1.56%; in assay [3], -27.2%.

Regarding `CC(C)S(=O)(=O)NC[C@H](C)c1ccc(NC(=O)c2cc(F)cc(F)c2)cc1`, the figures for the max response in assay [1], in assay [2] and in assay [3] were -5.79%, 3.14% and 3.47%, respectively.

For the molecule `COC(=O)C(C)C1CCC2(C)C(=O)C=CC(C)(O)C2C1O` (stereo unspecified), the values for the max response in assay [1] and in assay [3] were 4.7% and 2.97%, respectively. Also, the call in assay [2] was inactive.

On to `C=C1CCC2C(C)(C(=O)OC)CCCC2(C)C1CCC(C)CC(=O)O` (stereo unspecified), for which the max response in assay [1] is -22.8%; in assay [2] it was 0.0997%; in assay [3] it was 2.98%.

`O=C1OCC(c2ccccc2)=C1Cc1ccccc1`: the max response in assay [1] is -5.17%; in assay [2] it was -0.0133%; in assay [3], -8.21%.

For the molecule `CC1(C)CCCC2(C)C(CO)C(CO)=CCC12` (stereo unspecified), the max response is 0.151% in assay [1], -2.42% in assay [2] and -1.37% in assay [3].

With `CN[C@H](C(=O)N[C@H](C(=O)N(C)[C@H](/C=C(\C)C(=O)O)C(C)C)C(C)(C)C)C(C)(C)c1ccccc1`, the max response was -1.54% in assay [1] and -50.4% in assay [3]. The Potency in assay [2] is 4.6 nM (active).

As for `CC1(C)CCC2(C(=O)OC3OCC(O)C(O)C3O)CCC3(C)C(=CCC4C5(C)CC(O)C(OC6OC(COC7OCC(O)C(O)C7O)C(O)C(O)C6O)C(C)(C)C5CCC43C)C2C1` (stereo unspecified), the results for the max response in assay [1] and in assay [3] were 2.92% and -1.51%, respectively. In assay [2], the molecule was classed as inactive.

As to `O=C(/C=C/c1ccc(O)cc1)N[C@@H](Cc1ccc(O)cc1)C(=O)O`, the figures for the max response in assay [1], in assay [2] and in assay [3] were 1.92%, -2.01% and 1.16%, respectively.

In the case of `CC(=O)O[C@@H]1[C@@H](CO)O[C@@](CO)(O[C@H]2O[C@H](COC(=O)/C=C/c3ccccc3)[C@@H](O)[C@H](O)[C@H]2O)[C@H]1O`, the max response in assay [1] is -9.37%; in assay [3], 1.35%. In addition, in assay [2], the molecule was classed as inactive.
